Data reported in PubChem BioAssay.
Values without a mark were called inactive.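 How the source made its calls, unless noted: active means fluorescence slope higher than the sample average by over 3 SD (cut at about -0.22 in these data, passing the limit was not always enough); inactive means the rest.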

target: Dual specificity protein phosphatase 6 (Homo sapiens) (UniProt Q16828); test: DUSP6 inhibitors restoring Erk phosphorylation by chemical complementation, primary imaging in DUSP6-transfected HeLa (AID 609;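 active means compounds giving at least 50% inhibition in the cell-based MKP-3 phosphatase rescue imaging test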;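 further: phospho-Erk level distribution per well compared with pooled transfected vehicle control wells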); conditions: HeLa MKP-3 transfected, phospho-Erk imaging KS statistic; at 10 µM; active compounds read high; cells stimulated with TPA for 15 min
Sequence (Q16828 whole entry, looked up): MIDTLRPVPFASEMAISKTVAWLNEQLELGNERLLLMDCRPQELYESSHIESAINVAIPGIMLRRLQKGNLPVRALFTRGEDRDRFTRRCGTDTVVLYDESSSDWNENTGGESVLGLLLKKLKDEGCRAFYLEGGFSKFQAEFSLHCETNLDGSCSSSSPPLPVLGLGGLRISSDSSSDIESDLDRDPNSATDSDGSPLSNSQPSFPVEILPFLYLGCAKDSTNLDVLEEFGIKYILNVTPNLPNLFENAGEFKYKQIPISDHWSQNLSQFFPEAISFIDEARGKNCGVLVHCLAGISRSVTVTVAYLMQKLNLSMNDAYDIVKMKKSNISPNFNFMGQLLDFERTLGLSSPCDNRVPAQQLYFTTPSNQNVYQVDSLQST

| Compound | inhibition [%] |
| --- | --- |
| Cc1c(CCC#N)c(N2CCCCC2)n2c(nc3ccccc32)c1C#N | -6.06 |
| CN(C)C/C(Cl)=C(\Cl)c1ccccc1 | 4.25 |
| CC(C)Cc1nc(N2CCCCC2)c(C#N)c2c1CCC2 | 1.6e-07 |
| CCCCCc1nc2sc3c(c2c(=O)n1N)CCC3 | -9.7 |
| CCOC(=O)Cn1c(SC)nc2sc3c(c2c1=O)CC(C)(C)OC3 | -0.159 |
| Cc1ccc(SCc2nnc(N)s2)cc1 | -15 |
| CC(C)Cc1nc(N2CCOCC2)c(C#N)c2c1CCC2 | -5.26 |
| CCOc1ccc(Cn2c(O)cc(=O)[nH]c2=O)cc1 | 14 |
| Cc1ccc(S(=O)(=O)NC(=O)NCc2ccc3c(c2)OCO3)cc1 | 5.57 |
| CCCCn1c(-c2ccc(Cl)cc2)nc2c(=O)n(C)c(=O)[nH]c21 | 11 |
| CCCCNC(=O)C(C#N)c1nc2ccccc2nc1N1CCN(Cc2ccc3c(c2)OCO3)CC1 (centres undefined) | 15 |
| c1ccc(-c2nnc3sc(Cc4cccs4)nn23)cc1 | 11.9 |
| CC(=O)C1=C(O)C(=O)N(c2cccc(C(=O)O)c2)C1c1ccc(F)cc1 (centres undefined) | -6.06 |
| Cc1ccc(OCc2nnc(NC(=O)c3ccco3)s2)c(C)c1 | -1.12 |

target: Voltage-gated potassium channel subunit beta-2 (Rattus norvegicus) (UniProt P62483); test: KvBeta enzyme negative modulators, primary screen, biochemical, NADPH fluorescence (AID 622); conditions: recombinant KvBeta, 4-cyanobenzaldehyde reduction, at 10 µM, active compounds read high;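 further: slope of raw intensity against log time taken from 70 to 1610 s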
Sequence (P62483 whole entry, looked up): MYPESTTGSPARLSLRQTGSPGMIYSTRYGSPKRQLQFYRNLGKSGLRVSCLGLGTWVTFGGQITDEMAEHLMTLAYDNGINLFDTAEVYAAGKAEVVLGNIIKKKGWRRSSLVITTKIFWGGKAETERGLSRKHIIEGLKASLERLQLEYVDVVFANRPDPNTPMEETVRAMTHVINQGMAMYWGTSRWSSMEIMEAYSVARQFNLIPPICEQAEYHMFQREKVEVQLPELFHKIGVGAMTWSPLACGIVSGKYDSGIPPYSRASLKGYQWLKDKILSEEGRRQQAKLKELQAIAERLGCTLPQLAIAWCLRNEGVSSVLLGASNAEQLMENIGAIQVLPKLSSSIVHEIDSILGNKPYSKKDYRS

| Compound | fluorescence slope |
| --- | --- |
| Cc1nc(NS(=O)(=O)c2ccccc2)sc1NC(=O)OCCN(C)C | -0.331 |
| Cn1c(=O)n(CCc2ccccc2)c(=O)c2c1ncn2Cc1ccccc1 | -0.508 |
| CC(C)OC(=O)c1nn2c(C(F)(F)F)cc(-c3ccc(Br)o3)nc2c1Br | -0.29 |
| CCCc1nn(C)c2c1C(c1cccnc1)C(C#N)=C(N)O2 (centres undefined) | -0.274 |
| Cc1ccccc1NC(=O)NCCc1nc2ccccc2[nH]1 | -0.474 |
| Nc1c(Br)cc2oc(-c3ccccc3)nc2c1Br | -0.482 |
| CCCc1[nH]nc2c1C(c1c(C)nn(-c3ccccc3)c1Cl)C(C#N)=C(N)O2 (centres undefined) | -0.399 |
| COC(=O)c1c(NC(=O)c2nn(C)cc2Cl)sc2c1CCCC2 | -0.389 |
| Cc1cc(=O)oc(C)c1C(=O)Nc1cccc2nonc12 | -0.297 |
| CC(C)c1nc(N2CCOCC2)c(C#N)c2c1CCC2 | -0.511 |
| CCOC(=O)c1c(C)n(C)c2ccc(OC)c(NC(=O)CN3CCN(Cc4ccccc4)CC3)c12 | -0.431 |
| CC(C)CC(NC(=O)OC(C)(C)C)C(=O)NCc1ccccc1 (centres undefined) | -0.475 |
| O=c1[nH]nc2n1CCCCC2 | -0.501 |
| Cc1ccc(N(CN2C(=O)NC(C)(C)C2=O)CN2C(=O)NC(C)(C)C2=O)cc1 | -0.315 |
| CC1CN(C2CCN(S(=O)(=O)c3ccc4ccccc4c3)CC2)CC(C)O1 (centres undefined) | -0.389 |
| CC(C)(C)C1CCC2(CC1)C(C#N)=C(SCC(=O)Nc1ccccc1)NC(=O)C2C#N (centres undefined) | -0.461 |
| CCOC(=O)c1cc2c(=O)n3cccc(C)c3nc2n(Cc2cccnc2)c1=N | -0.457 |
| OC(CNCCCN1CCCCC1)COc1ccccc1 (centres undefined) | -0.512 |
| Cc1ccc(-c2ccccc2NC(=O)C2C3C=CC(C3)C2C(=O)O)o1 (centres undefined) | -0.352 |
| Cn1c(=O)c2c3c(sc2n2c(SCC(N)=O)nnc12)CC(C(C)(C)C)CC3 (centres undefined) | -0.371 |

| Compound | fluorescence slope |
| --- | --- |
| CCOc1cccc(-c2nn3c(-c4ccccn4)nnc3s2)c1 | -0.427 |
| Cn1c(=O)n(C)c2cc(C(=O)c3ccccc3)ccc21 | -0.53 |
| CCC(=O)OC1=C2C(=Nc3c(c(=O)n(C)c(=O)n3C)C2c2ccccc2)c2ccccc21 (centres undefined) | -0.505 |
| Cc1ccsc1C1NC(=O)c2c(sc3c2CCCC3)N1 (centres undefined) | -0.411 |
| CCCCc1ccc(NC(=O)CSC2=C(C#N)C(c3ccco3)C3=C(CCCC3=O)N2)cc1 (centres undefined) | -0.44 |
| CCCCNc1nc2c(c(=O)n(C)c(=O)n2C)n1Cc1cccc(OC)c1 | -0.378 |
| Cc1c(CCC#N)c(N2CCCCC2)n2c(nc3ccccc32)c1C#N | -0.341 |
| CN(C)C/C(Cl)=C(\Cl)c1ccccc1 | -0.53 |
| CC(C)Cc1nc(N2CCCCC2)c(C#N)c2c1CCC2 | -0.506 |
| CCCCCc1nc2sc3c(c2c(=O)n1N)CCC3 | -0.507 |
| CCOC(=O)Cn1c(SC)nc2sc3c(c2c1=O)CC(C)(C)OC3 | -0.459 |
| Cc1ccc(SCc2nnc(N)s2)cc1 | -0.396 |
| CC(C)Cc1nc(N2CCOCC2)c(C#N)c2c1CCC2 | -0.511 |
| CCOc1ccc(Cn2c(O)cc(=O)[nH]c2=O)cc1 | -0.322 |
| Cc1ccc(S(=O)(=O)NC(=O)NCc2ccc3c(c2)OCO3)cc1 | -0.485 |
| CCCCn1c(-c2ccc(Cl)cc2)nc2c(=O)n(C)c(=O)[nH]c21 | -0.398 |
| CCCCNC(=O)C(C#N)c1nc2ccccc2nc1N1CCN(Cc2ccc3c(c2)OCO3)CC1 (centres undefined) | -0.362 |
| c1ccc(-c2nnc3sc(Cc4cccs4)nn23)cc1 | -0.467 |
| CC(=O)C1=C(O)C(=O)N(c2cccc(C(=O)O)c2)C1c1ccc(F)cc1 (centres undefined) | -0.509 |
| Cc1ccc(OCc2nnc(NC(=O)c3ccco3)s2)c(C)c1 | -0.308 |
